# Bioassay records deposited in PubChem by National Center for Advancing Translational Sciences (NCATS).
# Hits are enriched below; roughly 7.3% of the tested compounds scored in any of these assays.
# Vaccinia Venus – inhibitors of vaccinia virus (Venus reporter); AID 720580; 0.46% of 330,000 active; Vaccinia virus Venus reporter expression, fluorescence; Potency, µM (series often up to 36.5 µM), most hits filed as inhibitors; calls by dose curve; tested in A549 cells; also: nearly all actives have a fitted effect of over 30% in size
# Vaccinia mCherry – vaccinia inhibition (mCherry reporter) | Vaccinia virus mCherry reporter infection, fluorescence | Potency, µM (top dose mostly 36.5 µM), actives largely listed as inhibitors | 0.63% of 310,000 active | AID 720579; calls by dose curve; tested in A549 cells; also: nearly all actives have a fitted effect of over 35% in size
# FMDV antiviral – blocks foot and mouth disease virus; FMDV antiviral cell-based qHTS; Potency, µM (titrated, usually from 57.9 µM), hits mostly inhibitors; 1.2% of 410,000 active; AID 1159524; calls by dose curve; tested in HEK293T cells; also: read-out not given here; nearly all actives have a fitted effect of over 45% in size
# HCMV inh – inhibitors of human cytomegalovirus; HFF cells, HCMV-luciferase reporter, 72 h; stronger effect = lower value; activity change, negative = inhibition, % at 57.5 µM; 4.5% of 410,000 active; in the data active = activity change below about -60%; inconclusive = no clear call, values can overlap the other calls; inactive = above about -39%
#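 Screen run at 2 compound doses on HFFs infected with reporter HCMV, MOI 1 PFU/cell. Luciferase activity from cell lysates at 72 h post infection gave inhibition relative to buffer-only and Salinomycin wells.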
# HCV inh – inhibitors of hepatitis C virus infection; Huh7.5.1 HCVcc-Cre infection, luciferase reporter, 44 h; Potency, µM (series often up to 41.8 µM), usual class: inhibitors; 3.4% of 340,000 active; AID 651820; active = well fitted inhibition curve with a large enough effect; inconclusive = small, poorly fitted or top-dose-only effect, or another doubt; inactive = no such curve, though single readings can be large or run the other way
#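 Reporter virus HCVcc-Cre (~0.5 moi) infects cells exposed to compound; seeding density 1,000 cells/well with 4 h settling beforehand. Luminescence, 15 sec read, taken 44 h post-infection following a 15 min RT substrate incubation.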
# Numbers stand for hits; . = inactive; ? = inconclusive; / = no result shown; [ ] = dose if it differs, or a comment.
SMILES,Vaccinia Venus,Vaccinia mCherry,FMDV antiviral,HCMV inh,HCV inh
Cc1cccc(Oc2sc(C(=O)c3ccccc3)c(N)c2C#N)c1,?,/,?,.,10µM
CN(C)c1ccc(NC(=O)C2(c3cccs3)CCOCC2)cc1,.[7.34 µM],.[7.34 µM],.,.,/
N#CCCN(C(=O)CCl)c1cccc(Cl)c1,/,/,?,.,?
Cc1ccc(C(=O)Nc2ccc(N3CCN(C(=O)c4ccco4)CC3)cc2)c(Cl)c1,.,.,.,.,11µM
Cc1ccc(C)c(OCc2cc(C(=O)NC3CCN(Cc4ccccc4)CC3)no2)c1,/,/,?,-85,6.3µM
CCn1cc(CNC(=O)c2cc(COc3ccc(F)cc3Cl)on2)cn1,.,.,.,?,?
CCCCCCOc1ccc(/C=C/C(=O)Nc2sc3c(c2C(=O)OC)CCC3)cc1OC,.,.,14µM,-107,/
O=C1/C(=C/c2ccccc2[N+](=O)[O-])COc2ccccc21,/,/,?,-100,?
CC(C)C(=O)N[C@@H]1c2ccccc2CC[C@@H]1OCc1ccccc1,.,.,.,-82.2,.
COc1cc(NC(=O)Cn2nc(C(F)(F)F)c(Br)c2C)cc([N+](=O)[O-])c1,?,.,40µM,-96,.
CCC(CO)Oc1cc(NCc2ccccc2)c2ncn(C(C)C)c2c1 (centres undefined),.,?,.,?,?
O=[N+]([O-])c1oc2ccc3ccccc3c2c1CCO,10µM,?,.,-102,?
CN(C)S(=O)(=O)c1cccc(NC(=O)NCCCl)c1,/,/,.,.,.
CCc1noc(C)c1C(=O)N1CCOc2ccc(CN3CCCC(C(=O)c4cccnc4)C3)cc2C1 (centres undefined),.,.,.,/,/
Cc1cc(N2CCC(C)CC2)n2ncc(-c3ccccc3)c2n1,.,/,?,-64,?
CN(C)c1ccc(CC(=O)N2CCCCC2c2cc(C(=O)Nc3ccccc3Cl)no2)cc1 (centres undefined),.,.,35.5µM,.,/
CC(C)(C)c1ccc(OCCCC(=O)NNC(=O)c2ccccc2O)cc1,?,14.1µM,.,.,?
COc1cc(/C=N/NC(=O)CCN2CCN(C(c3ccccc3)c3ccccc3)CC2)ccc1O,.,.,.,.,4.5µM
CC(=O)c1c(C)[nH]c(C(=O)COC(=O)c2ccc(Cl)nc2)c1C,/,/,.,.,.
CC(C)c1ccc(Nc2cc3c(cn2)ncn3CC2CC2)cc1,/,/,/,.,/
COc1cccc(C(=O)c2sc(NC(C)C)nc2N)c1,7.1µM,/,.,-97,?
COc1ccc(C(=O)Nc2nc3n(n2)C(c2ccc(Cl)cc2)C=C(c2ccccc2)N3)cc1OC (centres undefined),.,.,?,.,/
Cc1ccccc1-c1nc(-c2ccc(NC(=O)c3cccs3)cc2)no1,.,.,.,.,14.1µM
Cc1c(C2=CCN(S(=O)(=O)c3ccc(CC(C)C)cc3)CC2)c2ccccc2n1CC(=O)N1CCCC1,.,.,.,.,/
COC(=O)c1cccc(C23CC4(C2)[C@H](CN(Cc2ccc(C(F)(F)F)cc2)[C@@H]4c2ccccc2)C3c2ccc(C(F)(F)F)cc2)c1 (some centres undefined),.,.,.,-94.2,.[8.37 µM]
SMILES,Vaccinia Venus,Vaccinia mCherry,FMDV antiviral,HCMV inh,HCV inh
CCc1ccccc1NC(=O)C(CC)Sc1nc2cc3c(cc2c(=O)n1Cc1ccco1)OCO3 (centres undefined),/,/,.,-94,?
COc1ccccc1C(NC(=O)C1CCCCC1)c1c(O)ccc2ccccc12 (centres undefined),.,.,.,-102,.
Cc1nc(N/N=C/c2ccccn2)sc1C,?,?,.,-98.0,?
CC(C)(CNC(=O)CO/N=C1/C=C2CCC3C(C(O)C[C@@]4(C)C3CC[C@]4(O)C(=O)CO)[C@@]2(C)CC1)C(O)C(=O)O (some centres undefined),/,/,.,.,.
O=C(O)C1CSC(c2ccccc2Cl)N1C(=O)c1ccc(Cl)cc1 (centres undefined),.,.,.,-61.0,.
C1=C(CCNc2ncnc3c2[nH]c2ccccc23)CCCC1,?,?,.,-91,1.1µM
COc1ccc(C(=O)OCC(=O)NC2CCCCCCC2)cc1OC,.,.,.,.,.
Cc1nnc(NC(=O)CSc2nccn2-c2cccc(Cl)c2)s1,.,.,.,.,/
O=C(Nc1cccc2ncccc12)c1ccc(F)cc1,.,.,.,-64,.
CCC(=O)OCOc1ccc(/C=C2/CCC(CN(C)C)C2=O)cc1 (centres undefined),.,.,31.6µM,?,?
COc1ccc(/C=N/NC(=O)c2cccc(C(=O)N/N=C/c3ccc(OC)c(OC)c3)n2)cc1OC,/,/,.,?,.
CCc1sc(C(=O)Nc2cccnc2)cc1Br,.,.,.,.,.
CCOC(=O)N1CCN(c2ncnc3scc(-c4ccccc4)c23)CC1,.,.,.,.,8.9µM
CCOC(=O)c1cc(-c2ccc(C)cc2)n(CC(=O)Nc2ccc(OC)c(Cl)c2)c1C,?,.,.,-91.4,/
NC(Cc1ccc(C(F)(F)F)cc1)c1csc(Nc2ccccn2)n1 (centres undefined),?,11.2µM,.,.,/
COc1cc(OC)cc(-c2cc3c(Nc4ccc(OC)nc4)nccc3n2C)c1,/,/,/,.,/
COc1ccc(N2C(=O)/C(=C/c3ccc(C)o3)C(=O)NC2=S)c(OC)c1,/,/,20µM,.,.
CCSc1ncc(Cl)c(C(=O)Nc2sc3c(c2C(=O)NCc2cccnc2)CCCC3)n1,.,.,/,.,10µM
COc1cc(/C=C2/C(=O)ON=C2C)cc(Cl)c1O,.,.,?,.,.
COC(=O)c1ccc(NC(=O)CCc2nnc3ccc(N4CCC5(CC4)OCCO5)nn23)cc1,.,.,28µM,.,.
CCn1c(-c2ccccc2Cl)nn(CC(=O)Nc2cc(Cl)ccc2Cl)c1=S,.,.[1.46 µM],?,?,12.6µM
CSCC(=O)NC1CCCc2c1cnn2-c1ccc(C)c(C)c1 (centres undefined),.,.,.,.,.
Cc1ccc(S(=O)(=O)NCCNC(=O)c2ccc(C)nc2)cc1,.,.,.,.,.
Oc1ccc(C[C@H]2CN([C@@H](Cc3ccccc3)CN3CCCC3CN3C(=S)NC[C@@H]3Cc3ccccc3)C(=S)N2CC2CCCCC2)cc1 (some centres undefined),.,.,.,?,/
CCn1c(/C=C2/C(=O)N(C)c3ccccc32)nc2ccccc2c1=O,.,.,?,.,.
SMILES,Vaccinia Venus,Vaccinia mCherry,FMDV antiviral,HCMV inh,HCV inh
CCCCCC(=O)NNC1=NCC(Cc2cccc(Cl)c2)S1 (centres undefined),.,.,.,.,.
C=CCNC(=S)N/N=C/c1ccc(-c2cc(Cl)ccc2Cl)o1,.,/,.,?,.
CN1CCN(C(=O)CN(c2ccccc2)S(=O)(=O)N(C)C)CC1,.,.,.,?,.
CCN(C(=O)CSc1nc2ccccc2n1Cc1cc(C)ccc1C)c1ccccc1,.,.,.,.,/
CCOc1ccc(-c2cc(C(=O)NCCCn3ccnc3)c3cc(Br)ccc3n2)cc1,?,?,?,-77,10µM
O=S(=O)(c1ccc(SCCOc2ccccc2Cl)nc1)N1CCCC1,/,/,?,.,13µM
Cc1cc(C)cc(Nc2cc(C(=O)NCCCN(C)C3CCCCC3)c3ccccc3n2)c1,.[7.34 µM],.[7.34 µM],?,-99,/
CC(OC(=O)Cc1n[nH]c(=O)c2ccccc12)C(=O)Nc1ccc(F)cc1Cl (centres undefined),.,.,.,.,.
